Measured values taken from PubChem BioAssay (Tox21).
Several values for one entry are separate records, joined by “and”; a condition that tells them apart may be missing. Equal entries are not always repeated. Inconclusive results are not listed. Activity calls are given as the source filed them. Calls follow the shape of the dose curve; as a rule, active = well fitted curve in the direction sought with a large enough effect in the repeat runs; inconclusive = weak or mixed curves; inactive = no such curve, though single readings can be large; an effect the other way counts as inactive or inconclusive.

How the values were obtained:
[1] = qHTS RealTime-Glo MT Cell Viability Assay in HepG2 cells - 8 hour (AID 1224873); also: nearly all actives have a fitted effect of over 55% in size; also: potency is read from the fitted curve at half-maximal effect
Summary of the method: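 HepG2 cells mixed with RealTime-Glo MT reagents (NanoLuc plus cell-permeant prosubstrate) were seeded at 600 cells/well, incubated 5 h at 37 C/5% CO2, then pinned with compounds in DMSO; nonlytic luminescence tracked viability during 40 h treatment.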

[2] = qHTS RealTime-Glo MT Cell Viability Assay in HEK293 cells - 40 hour (AID 1224874); settings: RealTime-Glo luminescence; max response: hits give low values; also: nearly all actives have a fitted effect of over 50% in size; also: potency is read from the fitted curve at half-maximal effect
Summary of the method: (§1)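 Measured as luminescence from the same continuously cultured HEK293 wells at successive time points (0, 8, 16, 24, 32, 40 h) after compound addition. Reagent present from seeding; dosing at 5 h; incubation 37 C.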

[3] = A CellTox Green Cytotoxicity Assay to monitor cytotoxicity in HEK293 cells - 24 hour (AID 1224875); also: nearly all actives have a fitted effect of over 45% in size; also: potency is read from the fitted curve at half-maximal effect
Summary of the method: (§2)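 Homogeneous no-lysis format: HEK293 cell suspension mixed with CellTox Green reagent, seeded, incubated 5 h at 37 C/5% CO2, then dosed by pintool with compound in DMSO.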

[4] = A CellTox Green Cytotoxicity Assay to monitor cytotoxicity in HepG2 cells - 16 hour (AID 1224876); also: nearly all actives have a fitted effect of over 45% in size; also: potency is read from the fitted curve at half-maximal effect
Summary of the method: (§3)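 Fluorescent DNA-binding dye, 600 HepG2 cells/well, 5 h preincubation then compound in DMSO; same plates read at 0–40 h, 37 C.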

[5] = qHTS RealTime-Glo MT Cell Viability Assay in HepG2 cells - 32 hour (AID 1224877); also: nearly all actives have a fitted effect of over 55% in size; also: potency is read from the fitted curve at half-maximal effect
Summary of the method: (§4)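 Real-time, nonlytic viability: 600 HepG2 cells/well mixed with NanoLuc enzyme plus prosubstrate; 5 h settle, compound (DMSO) added by pintool; luminescence monitored over 40 h at 37 C.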

[6] = A CellTox Green Cytotoxicity Assay to monitor cytotoxicity in HepG2 cells - 24 hour (AID 1224878); also: nearly all actives have a fitted effect of over 45% in size; also: potency is read from the fitted curve at half-maximal effect
Summary of the method: as §3

[7] = A CellTox Green Cytotoxicity Assay to monitor cytotoxicity in HepG2 cells - 40 hour (AID 1224879); also: nearly all actives have a fitted effect of over 40% in size; also: potency is read from the fitted curve at half-maximal effect
Summary of the method: as §3

[8] = qHTS RealTime-Glo MT Cell Viability Assay in HEK293 cells - 0 hour (AID 1224880); also: top concentration of the series differs between compounds; nearly all actives have a fitted effect of over 45% in size
Summary of the method: as §1

[9] = A CellTox Green Cytotoxicity Assay to monitor cytotoxicity in HEK293 cells - 32 hour (AID 1224881); also: nearly all actives have a fitted effect of over 40% in size; also: potency is read from the fitted curve at half-maximal effect
Summary of the method: as §2

[10] = A CellTox Green Cytotoxicity Assay to monitor cytotoxicity in HepG2 cells - 32 hour (AID 1224883); also: nearly all actives have a fitted effect of over 50% in size; also: potency is read from the fitted curve at half-maximal effect
Summary of the method: as §3

[11] = A CellTox Green Cytotoxicity Assay to monitor cytotoxicity in HEK293 cells - 8 hour (AID 1224884); also: nearly all actives have a fitted effect of over 35% in size; also: potency is read from the fitted curve at half-maximal effect
Summary of the method: as §2

[12] = qHTS RealTime-Glo MT Cell Viability Assay in HepG2 cells - 16 hour (AID 1224885); also: nearly all actives have a fitted effect of over 50% in size; also: potency is read from the fitted curve at half-maximal effect
Summary of the method: as §4

[13] = qHTS RealTime-Glo MT Cell Viability Assay in HEK293 cells - 24 hour (AID 1224886); also: nearly all actives have a fitted effect of over 50% in size; also: potency is read from the fitted curve at half-maximal effect
Summary of the method: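 Cells + reagent dispensed (600 cells/well, HEK293) → 5 h at 37 C/5% CO2 → 23 nL compound in DMSO pinned → 40 h at 37 C → luminescence read at 0, 8, 16, 24, 32, 40 h.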

[14] = qHTS RealTime-Glo MT Cell Viability Assay in HEK293 cells - 8 hour (AID 1224887); also: nearly all actives have a fitted effect of over 50% in size; also: potency is read from the fitted curve at half-maximal effect
Summary of the method: as §1

[15] = A CellTox Green Cytotoxicity Assay to monitor cytotoxicity in HEK293 cells - 16 hour (AID 1224888); also: nearly all actives have a fitted effect of over 35% in size; also: potency is read from the fitted curve at half-maximal effect
Summary of the method: as §2

[16] = qHTS RealTime-Glo MT Cell Viability Assay in HepG2 cells - 0 hour (AID 1224889); also: nearly all actives have a fitted effect of over 50% in size
Summary of the method: as §4

[17] = A CellTox Green Cytotoxicity Assay to monitor cytotoxicity in HepG2 cells - 8 hour (AID 1224890); also: nearly all actives have a fitted effect of over 45% in size; also: potency is read from the fitted curve at half-maximal effect
Summary of the method: as §3

[18] = qHTS assay to identify small molecule antagonists of the estrogen receptor alpha (ER-alpha) signaling pathway using the BG1 cell line in the presence of 0.1 nM 17-beta-estradiol - cell viability counter screen (AID 1259241); also: nearly all actives have a fitted effect of over 40% in size; also: potency is read from the fitted curve at half-maximal effect
Summary of the method: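 Live-cell protease activity (CellTiter-Fluor fluorescence, 30 min) was read in the same wells after VM7Luc4E2 cells had been exposed to compounds with 0.1 nM 17beta-estradiol for 22 hr at 37C.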

[19] = A CellTox Green Cytotoxicity Assay to monitor cytotoxicity in HepG2 cells - 0 hour (AID 1224882); also: nearly all actives have a fitted effect of over 35% in size
Summary of the method: as §3
% is scaled to controls: 0 for no effect and ±100 for the full control effect.

C[C@H]1O[C@@H](O[C@H]2[C@@H](O)C[C@H](O[C@H]3[C@@H](O)C[C@H](O[C@H]4CC[C@@]5(C)[C@H](CC[C@@H]6[C@@H]5C[C@@H](O)[C@]5(C)[C@@H](C7=CC(=O)OC7)CC[C@]65O)C4)O[C@@H]3C)O[C@@H]2C)C[C@H](O)[C@@H]1O
inactive: Potency [1] | Potency [3] | Potency [4] | Potency [5] | Potency [6] | Potency [7] | Potency [8] | Potency [9] | Potency [10] | Potency [11] | Potency [12] | Potency [14] | Potency [15] | Potency [16] | Potency [17] | Potency [18]
active: Potency [2] 61.7 nM and 54.3 nM | Potency [13] 69.2 nM and 61 nM

CS(C)(=O)=O
inactive: Potency [1] | max response [2] -3.02% | Potency [4] | Potency [6] | Potency [7] | Potency [8] | Potency [19] | Potency [12] | Potency [13] | Potency [14] | Potency [16] | Potency [17] | Potency [18]
active: Potency [9] 19.5 µM

CCCCCCCC/C=C\CCCCCCCC(=O)OCCOC(=O)CCCCCCC/C=C\CCCCCCCC
inactive: Potency [1] | max response [2] -19.3% | Potency [3] | Potency [4] | Potency [5] | Potency [6] | Potency [7] | Potency [9] | Potency [19] | Potency [11] | Potency [12] | Potency [13] | Potency [15] | Potency [16] | Potency [17] | Potency [18]
active: Potency [14] 20.2 µM

CSc1ccc2c(c1)N(CCC1CCCCN1C)c1ccccc1S2 (stereo not drawn)
inactive: Potency [19]
active: Potency [1] 54.7 µM and 23.9 µM | Potency [2] 15.4 µM | Potency [3] 24.4 µM | Potency [4] 54.7 µM and 26.8 µM | Potency [5] 43.5 µM and 26.8 µM | Potency [6] 38.7 µM and 23.9 µM | Potency [7] 34.5 µM and 23.9 µM | Potency [9] 30.8 µM | Potency [10] 34.5 µM and 23.9 µM | Potency [11] 34.5 µM | Potency [12] 54.7 µM and 23.9 µM | Potency [13] 15.4 µM | Potency [14] 19.4 µM | Potency [15] 30.8 µM

CCCC(CC)CCCCCCCN (stereo not drawn)
active: Potency [2] 56.3 µM | Potency [9] 44.7 µM | Potency [11] 50.2 µM | Potency [13] 56.3 µM
inactive: Potency [1] | Potency [5] | Potency [19] | Potency [12] | Potency [17] | Potency [18]

Cc1c(C(=O)O)cccc1[N+](=O)[O-]
inactive: Potency [1] | max response [2] -5.1% | Potency [3] | Potency [4] | Potency [5] | Potency [6] | Potency [7] | Potency [8] | Potency [19] | Potency [10] | Potency [11] | Potency [12] | Potency [13] | Potency [14] | Potency [15] | Potency [16] | Potency [17] | Potency [18]

O=C(Nc1ccc(Cl)c(Cl)c1)c1cc(Cl)cc(Cl)c1O
inactive: Potency [1] | Potency [4] | Potency [8] | Potency [19] | Potency [11] | Potency [12] | Potency [14] | Potency [15] | Potency [17]
active: Potency [2] 4.9 µM | Potency [6] 9.77 µM | Potency [7] 8.71 µM | Potency [10] 11 µM | Potency [13] 4.9 µM

CNC(=S)NN
inactive: Potency [1] | Potency [4] | Potency [5] | Potency [6] | Potency [8] | Potency [9] | Potency [10] | Potency [12] | Potency [14] | Potency [15] | Potency [16] | Potency [17] | Potency [18]
active: Potency [2] 19.5 µM

CCCCCCCC(C)=O
inactive: Potency [1] | max response [2] 0.179% | Potency [3] | Potency [4] | Potency [6] | Potency [7] | Potency [8] | Potency [9] | Potency [19] | Potency [11] | Potency [12] | Potency [13] | Potency [14] | Potency [15] | Potency [16] | Potency [17] | Potency [18]

CC(=O)OC1CCCCC1
inactive: Potency [1] | max response [2] -7.58% | Potency [3] | Potency [4] | Potency [5] | Potency [6] | Potency [7] | Potency [8] | Potency [9] | Potency [10] | Potency [11] | Potency [12] | Potency [13] | Potency [14] | Potency [15] | Potency [16] | Potency [17] | Potency [18]

CCNc1nc(NC(C)CC)nc(OC)n1 (stereo not drawn)
inactive: Potency [1] | max response [2] -18.1% | Potency [4] | Potency [5] | Potency [6] | Potency [7] | Potency [8] | Potency [9] | Potency [19] | Potency [10] | Potency [11] | Potency [12] | Potency [13] | Potency [14] | Potency [15] | Potency [16] | Potency [17] | Potency [18]

CCc1ccc(O)c(C(C)(C)C)c1
inactive: max response [2] -13.3% | Potency [5] | Potency [8] | Potency [19] | Potency [11] | Potency [13] | Potency [14] | Potency [15] | Potency [16] | Potency [18]
active: Potency [3] 43.6 µM | Potency [4] 43.6 µM | Potency [6] 38.9 µM | Potency [7] 38.9 µM | Potency [9] 38.9 µM | Potency [10] 38.9 µM | Potency [17] 43.6 µM

CC(=O)Oc1ccc(C2(c3ccc(OC(C)=O)cc3)Oc3ccccc3NC2=O)cc1
inactive: Potency [1] | Potency [3] | Potency [4] | Potency [8] | Potency [19] | Potency [12] | Potency [13] | Potency [14] | Potency [15] | Potency [16] | Potency [17] | Potency [18]

Cc1ccc(N)cc1O
active: Potency [18] 61.1 µM
inactive: Potency [1] | Potency [5] | Potency [8] | Potency [19] | Potency [12] | Potency [14] | Potency [16] | Potency [17]

C=CC(=O)OCCOCC(CC)(COCCOC(=O)C=C)COCCOC(=O)C=C
inactive: Potency [4] | Potency [8] | Potency [19] | Potency [11] | Potency [15] | Potency [16] | Potency [17]
active: Potency [2] 14.4 µM | Potency [7] 25.6 µM | Potency [10] 25.6 µM | Potency [13] 16.1 µM | Potency [18] 14.3 µM

CC(C)(C)c1cc(CCC(=O)NCCCCCCNC(=O)CCc2cc(C(C)(C)C)c(O)c(C(C)(C)C)c2)cc(C(C)(C)C)c1O
inactive: max response [2] -24.8% | Potency [3] | Potency [4] | Potency [6] | Potency [7] | Potency [8] | Potency [19] | Potency [10] | Potency [11] | Potency [15] | Potency [16] | Potency [18]

CC(C(O)c1ccccc1)N(C)CCOC(c1ccccc1)c1ccccc1 (stereo not drawn)
active: Potency [2] 23.9 µM | Potency [4] 23.9 µM | Potency [6] 26.8 µM | Potency [7] 26.8 µM | Potency [9] 26.8 µM | Potency [10] 26.8 µM | Potency [13] 21.3 µM | Potency [17] 26.8 µM
inactive: Potency [8] | Potency [19] | Potency [11] | Potency [18]

Nc1cc(Cl)c([N+](=O)[O-])cc1O
inactive: Potency [1] | Potency [3] | Potency [4] | Potency [5] | Potency [6] | Potency [7] | Potency [8] | Potency [9] | Potency [19] | Potency [11] | Potency [12] | Potency [15] | Potency [16] | Potency [17]

CCC(C)c1cc([N+](=O)[O-])cc([N+](=O)[O-])c1OC(=O)OC(C)C (stereo not drawn)
inactive: Potency [3] | Potency [4] | Potency [8] | Potency [9] | Potency [19] | Potency [11] | Potency [15] | Potency [16]
active: Potency [1] 43.6 µM | Potency [12] 49 µM | Potency [14] 49 µM | Potency [18] 38.6 µM

CN1CCN(C2Cc3ccccc3Sc3ccc(Cl)cc32)CC1 (stereo not drawn)
active: Potency [2] 23.9 µM | Potency [4] 26.8 µM | Potency [5] 23.9 µM | Potency [6] 23.9 µM | Potency [7] 23.9 µM | Potency [9] 21.3 µM | Potency [10] 23.9 µM | Potency [11] 19 µM | Potency [15] 21.3 µM
inactive: Potency [8] | Potency [19] | Potency [14] | Potency [16] | Potency [18]

CC(C)c1cccc(C(C)C)c1N1C(=O)c2ccc(O)cc2C1=O
inactive: Potency [8] | Potency [19] | Potency [11] | Potency [14] | Potency [15] | Potency [16] | Potency [18]
active: Potency [1] 43.6 µM | Potency [4] 24.5 µM | Potency [5] 43.6 µM | Potency [6] 24.5 µM | Potency [7] 24.5 µM | Potency [10] 24.5 µM | Potency [12] 49 µM

CCCC(=O)OCC(COC(=O)CCC)OC(=O)CCC
inactive: Potency [1] | Potency [3] | Potency [4] | Potency [5] | Potency [6] | Potency [7] | Potency [8] | Potency [19] | Potency [10] | Potency [11] | Potency [12] | Potency [13] | Potency [14] | Potency [15] | Potency [16] | Potency [17] | Potency [18]
